This note sets out measurements from PubChem BioAssay (Tox21).

Experiment [1] in a line: Human pregnane X receptor (PXR) small molecule agonists, qHTS cell viability counter screen (AID 1346977). Note: nearly all actives have a fitted effect of over 50% in size. The essentials:
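In each well, the PXR reporter HepG2 line was checked for viability: CellTiter-Fluor reagent added 23hr post-dosing, fluorescence read after 1hr incubation at 37C.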
On the technique in general: qHTS replaces the single test concentration by a dilution series.

The nature of experiment [2]: Caspase-3/7 induction in HepG2 cells by small molecules, qHTS assay (AID 1346978). Note: nearly all actives have a fitted effect of over 15% in size. The essentials: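 Wild-type HepG2 cells, 2,000/well, settled 5 hr at 37 C and 5% CO2, then compound-treated for 17 hr; caspase-3/7 activity read by luminescent Caspase-Glo 3/7 after 30 min at room temperature.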
Experiment [3] in a line: Caspase-3/7 induction in CHO-K1 cells by small molecules, qHTS cell viability counter screen (AID 1346979). Note: nearly all actives have a fitted effect of over 35% in size. Note: potency is the fitted concentration of half-maximal effect. The procedure, abridged:
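Following a 5hr settling period, CHO-K1 cells at 1,500 per well received DMSO-dissolved compounds. Cell viability was quantified 16hr later by CellTiter-Fluor fluorescence, measured after 1hr with reagent at 37C.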

A short description of experiment [4]: Caspase-3/7 induction in HepG2 cells by small molecules, qHTS cell viability counter screen (AID 1346981). Note: series mostly up to about 92 µM; nearly all actives have a fitted effect of over 30% in size. The essentials:
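The parent HepG2 line is plated at 2,000 cells per well and rested 5 hr before compound pinning from DMSO stocks. Following a 16-hr treatment at 37 C, a fluorogenic live-cell substrate (CellTiter-Fluor) reports viability after 1 hr.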

In experiment [5] the target is Cytochrome P450 2D6 (Homo sapiens) (UniProt P10635). As to the kind of experiment: Cytochrome P450 Family 2 Subfamily D Member 6 (CYP2D6) small molecule antagonists: luciferase reporter qHTS assay (AID 1671196). Note: nearly all actives have a fitted effect of over 50% in size. Note: potency is the fitted concentration of half-maximal effect. The essentials:
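Quantitative HTS of Tox21 chemicals against CYP2D6 using a luminescent proluciferin substrate. After NADPH addition, 1 h room-temperature reaction; luminescence recorded 20 min post detection reagent.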
On the technique in general: A reporter such as luciferase makes a cellular process visible.

Experiment [6] addresses Nuclear receptor subfamily 1 group I member 2 (Rattus norvegicus) (UniProt Q9R1A7). Nature of the experiment: Rat pregnane X receptor (rPXR) activation by small molecules, qHTS assay (AID 1346983). Note: nearly all actives have a fitted effect of over 20% in size. Note: potency is the fitted concentration of half-maximal effect. To be noted: rPXR luciferase reporter cells, One-Glo luminescence, 24 h; max activation: active compounds read high. The essentials:
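Cell-based rPXR activation assay: rPXR cells, 2,000 per well, rested 5hr at 37 C, then exposed to compounds in DMSO for 24 hr at 37 C. Luciferase activity read by One-Glo luminescence after 30 min at room temperature.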

Experiment [7] addresses Nuclear receptor subfamily 1 group I member 2 (Homo sapiens) (UniProt O75469). Nature of the experiment: CYP3A4 induction through human pregnane X receptor (PXR) by small molecules, qHTS assay (AID 1346984). Note: nearly all actives have a fitted effect of over 40% in size. Note: potency is the fitted concentration of half-maximal effect. The essentials:
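Human PXR activation is tracked via CYP3A4 promoter-luciferase in DPX-2 (HepG2) cells. Compounds treat cells for 24hr at 37C, and luminescence is read after One-Glo.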

Experiment [8] in a line: Caspase-3/7 induction in CHO-K1 cells by small molecules, qHTS assay (AID 1346980). Note: nearly all actives have a fitted effect of over 15% in size. The essentials: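 Wild-type CHO-K1 cells exposed to compounds for 17hr at 37 C, 5% CO2. Caspase-3/7 activity then measured by Caspase-Glo 3/7 luminescence after 30min at room temperature.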
Experiment [9] deals with Nuclear receptor subfamily 1 group I member 2 (Homo sapiens) (UniProt O75469). As to the kind of experiment: Human pregnane X receptor (PXR) small molecule agonists, qHTS assay (AID 1346982). Note: nearly all actives have a fitted effect of over 35% in size. Note: potency is the fitted concentration of half-maximal effect. The essentials:
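After plating in 5% charcoal-stripped FBS and a 5 hr rest, PXR-Luc HepG2 cells received compounds in DMSO. Following 24 hr at 37 C, ONE-Glo was added and light output read.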

Experiment [10] shares this target. As to the kind of experiment: Human pregnane X receptor (PXR) activation by small molecules, qHTS assay (AID 1346985). Note: nearly all actives have a fitted effect of over 40% in size. Note: potency is the fitted concentration of half-maximal effect. The essentials: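 DPX-2 cells (HepG2 co-transfected with a PXR response element and a CYP3A4-promoter luciferase construct) were seeded at 2,000 per well, rested 5 hr at 37C, then exposed to DMSO-dissolved compounds for 24 hr. Activation was read as luciferase luminescence.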

A number with no mark means an inactive call. Results filed as inconclusive are left out. Active and inactive are the calls of the source. Calls come from the whole dose curve; as a rule, active = well fitted curve in the direction sought with a large enough effect in the repeat runs; inconclusive = weak or mixed curves; inactive = no such curve, though single readings can be large; an effect the other way counts as inactive or inconclusive.
% is set by controls: 0 for no effect and ±100 for the full control effect.

Chain of Nuclear receptor subfamily 1 group I member 2 (Rattus norvegicus) (Q9R1A7 whole entry, looked up): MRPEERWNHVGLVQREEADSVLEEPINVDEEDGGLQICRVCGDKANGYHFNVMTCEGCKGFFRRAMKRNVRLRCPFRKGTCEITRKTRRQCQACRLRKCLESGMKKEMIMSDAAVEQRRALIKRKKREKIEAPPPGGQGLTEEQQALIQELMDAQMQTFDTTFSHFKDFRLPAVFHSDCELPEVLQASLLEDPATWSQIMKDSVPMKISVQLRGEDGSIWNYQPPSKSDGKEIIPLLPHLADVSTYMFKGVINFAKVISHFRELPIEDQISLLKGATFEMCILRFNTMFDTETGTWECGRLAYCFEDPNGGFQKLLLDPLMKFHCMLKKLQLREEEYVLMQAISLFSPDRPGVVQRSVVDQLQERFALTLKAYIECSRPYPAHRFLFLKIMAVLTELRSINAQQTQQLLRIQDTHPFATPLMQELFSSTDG
Chain of Nuclear receptor subfamily 1 group I member 2 (Homo sapiens) (O75469 whole entry, looked up): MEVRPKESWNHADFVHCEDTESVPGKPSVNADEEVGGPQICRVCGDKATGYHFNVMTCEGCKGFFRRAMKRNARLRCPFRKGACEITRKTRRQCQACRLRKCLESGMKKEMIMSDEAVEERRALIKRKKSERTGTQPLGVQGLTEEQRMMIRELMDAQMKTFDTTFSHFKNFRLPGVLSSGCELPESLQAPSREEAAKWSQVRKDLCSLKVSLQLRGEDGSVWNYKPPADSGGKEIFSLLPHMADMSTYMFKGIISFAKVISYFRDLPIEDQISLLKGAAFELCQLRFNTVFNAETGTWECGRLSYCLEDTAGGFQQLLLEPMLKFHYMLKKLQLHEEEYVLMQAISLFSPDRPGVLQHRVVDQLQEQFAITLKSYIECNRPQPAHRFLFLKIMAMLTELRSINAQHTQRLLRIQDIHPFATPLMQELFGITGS
Chain of Cytochrome P450 2D6 (Homo sapiens) (P10635 whole entry, looked up): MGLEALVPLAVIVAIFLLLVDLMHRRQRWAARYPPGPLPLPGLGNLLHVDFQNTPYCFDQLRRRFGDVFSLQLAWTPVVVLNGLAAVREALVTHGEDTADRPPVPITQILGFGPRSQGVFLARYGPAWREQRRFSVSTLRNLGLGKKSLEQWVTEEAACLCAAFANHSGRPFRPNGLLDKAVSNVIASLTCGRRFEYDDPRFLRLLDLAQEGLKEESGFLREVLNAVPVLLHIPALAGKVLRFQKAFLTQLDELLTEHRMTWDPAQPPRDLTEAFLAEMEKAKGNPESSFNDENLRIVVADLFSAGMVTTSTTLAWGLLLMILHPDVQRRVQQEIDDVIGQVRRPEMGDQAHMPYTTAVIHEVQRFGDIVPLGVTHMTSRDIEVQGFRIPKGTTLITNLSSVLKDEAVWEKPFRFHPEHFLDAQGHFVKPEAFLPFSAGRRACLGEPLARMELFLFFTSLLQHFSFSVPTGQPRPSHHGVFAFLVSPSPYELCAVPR

Consider `FC(F)(F)c1ccccc1`, for which the Potency entry in experiment [1], in experiment [2], in [3], in experiment [4] and in [5] was “inactive” throughout.
With `CCOC(=O)[C@H](CCc1ccccc1)N[C@@H](C)C(=O)N1Cc2cc(OC)c(OC)cc2C[C@H]1C(=O)O`, the Potency entry in [1], in experiment [2], in experiment [3], in experiment [4], in experiment [7] and in [5] was “inactive” throughout. In experiment [6], the max activation was -0.0593%.
Regarding `C=C(C)C(=O)OCCOP(=O)(O)O`, the Potency result in experiment [1], in [2], in [4], in experiment [9] and in [5] was “inactive” in each case. For the same molecule, the molecule was called inactive in [8].
Take `C[C@]12C(=O)OC(=O)[C@H]1[C@H]1C=C[C@@H]2C1`: the Potency entry in experiment [1], in experiment [2], in experiment [3], in experiment [4] and in [5] was “inactive” each time.
Regarding `Cc1ccsc1C(=CCCN1CCC[C@@H](C(=O)O)C1)c1sccc1C`, the Potency entry in experiment [1], in experiment [2], in experiment [9], in experiment [7], in experiment [10] and in experiment [5] was “inactive” in each case. For the same molecule, the molecule was classed as inactive in [8]. In [6], the max activation was 2.87%.
Turning to `CC(C)=CCC[C@](C)(O)[C@@H]1CC=C(C)CC1`, the Potency result in experiment [1], in experiment [2], in [4] and in [9] was “inactive” in each case. The molecule was called inactive in experiment [8].
With `O=C1CCN(c2ccccc2)N1`, the Potency result in [1], in [2], in experiment [3] and in experiment [4] was “inactive” each time. Besides, the Potency in [5] was 35.7 µM (active).
Turning to `Cc1ccccc1C(=O)Nc1ccc(C(=O)N2CCCC(O)c3cc(Cl)ccc32)c(C)c1` (stereo not given), the Potency result in experiment [1], in experiment [2], in [4] and in experiment [9] was “inactive” in each case. The result in [8] was inactive.
Take `ClC(Cl)Cl`: the Potency result in [1], in experiment [2] and in [4] was “inactive” in each case. Also, the molecule was classed as inactive in experiment [8]. The max activation in experiment [6] is 0.159%.
As for `O=C1N(c2ccccc2)c2ccccc2C1(Cc1ccncc1)Cc1ccncc1`, the Potency result in [1], in [2] and in experiment [9] was “inactive” in each case. In addition, in [8], the call was inactive. Besides, the Potency in experiment [5] is 30.9 µM (active).
On to `CC1=CC(=O)CC(C)(C)C1=O`, for which the Potency result in [1], in experiment [2], in experiment [4] and in experiment [5] was “inactive” in each case. Also, the result in [8] was inactive. Besides, the Potency in [9] is 62.4 µM (active).
`CCOc1ccc(OCC)c(Cl)c1`: the Potency result in experiment [1], in experiment [2], in experiment [4], in experiment [9] and in experiment [5] was “inactive” in each case. The molecule was called inactive in experiment [8].
Take `CCCS(=O)c1ccc2nc(NC(=O)OC)[nH]c2c1` (stereo not given): the Potency entry in [1], in experiment [2] and in experiment [4] was “inactive” in each case. For the same molecule, the molecule was called inactive in [8].
On to `CC(C)C1=CC2=CC[C@@H]3[C@](C)(CCC[C@@]3(C)C(=O)O)[C@H]2CC1`, for which the Potency entry in experiment [1], in experiment [2], in [4], in experiment [7], in [10] and in [5] was “inactive” throughout. The call in experiment [8] was inactive. For the same molecule, in experiment [9], the Potency was 27.3 µM (active). The max activation in experiment [6] is -2.9%.
Take `CCc1cc2cc(OC)c(OC)cc2c(Cc2ccccc2)n1`: the Potency result in [1] and in experiment [2] was “inactive” each time. Further, the molecule was called inactive in [8]. In addition, in [9], the Potency is 13.3 µM (active).
In the case of `CC1=C2[C@H](/C=C(\C)C(=O)O)CC[C@@H](C)[C@H]2CC1`, the Potency entry in [1], in experiment [2] and in experiment [3] was “inactive” throughout. In addition, the Potency in [9] is 56.5 µM (active).
In the case of `Cc1ccc([N+](=O)[O-])cc1Cl`, the Potency result in [1], in experiment [2], in experiment [3], in experiment [4] and in [5] was “inactive” throughout. For the same molecule, the Potency in experiment [9] is 61.9 µM (active).
For the molecule `O=c1[nH]cnc2c1ncn2[C@@H]1O[C@H](CO)[C@@H](O)[C@H]1O`, the Potency result in experiment [1], in experiment [2], in [4], in experiment [7], in experiment [10] and in experiment [5] was “inactive” throughout. The Potency in [3] was 1.06 µM (active). In experiment [6], the max activation was -2.07%.
With `COc1ccc2nc(NC(=O)Nc3ccccc3)sc2c1`, the Potency result in experiment [1], in experiment [2] and in [5] was “inactive” throughout. The result in experiment [8] was inactive. The Potency in experiment [9] was 1.88 µM (active); in experiment [6], 0.199 µM (active).
Turning to `CC(C)CCCCCCc1ccc(OCCOCCO)cc1`, the Potency result in experiment [1], in [2], in [3], in [4] and in [5] was “inactive” in each case. The Potency in experiment [9] is 97.2 µM (active).
Take `CCN(CC)C(=O)N(CC)CC`: the Potency result in [1], in experiment [2], in [3] and in experiment [5] was “inactive” in each case.
Regarding `Cc1c(N)cccc1N`, the Potency result in experiment [1], in experiment [3] and in experiment [4] was “inactive” each time. In experiment [8], the molecule was called inactive. Further, in experiment [5], the Potency was 72.6 µM (active).
On to `O=C1Nc2ccc([N+](=O)[O-])cc2C1=O`, for which the Potency result in experiment [2] and in experiment [9] was “inactive” each time. Moreover, the molecule was classed as inactive in [8]. For the same molecule, in experiment [5], the Potency was 7.09 µM (active).
With `NC(Cc1ccc(F)cc1)C(=O)O` (stereo not given), the caspase activation in experiment [2] is 0.163% [at 8.39 µM]. The caspase-3/7 activation in experiment [8] was 2.35% [at 8.39 µM]. Further, the activity change, negative = cytotoxicity in [4] was -1.98% [at 8.39 µM].
Turning to `Cc1cc2c(s1)Nc1ccccc1N=C2N1CCN(C)CC1`, the Potency result in [2], in experiment [7], in [10] and in experiment [5] was “inactive” in each case. Also, the Potency in [3] was 7.5 µM (active). For the same molecule, the molecule was classed as inactive in experiment [8]. For the same molecule, the max activation in [6] was -3.7%.
Turning to `CN1CCN(C2=Nc3cc(F)ccc3Cc3ccccc32)CC1`, the Potency result in experiment [2], in experiment [3] and in [9] was “inactive” in each case. Besides, the result in experiment [8] was inactive. For the same molecule, the max activation in experiment [6] was 2.35%. Moreover, the Potency was 25.1 µM (active) in experiment [7], 22.4 µM (active) in [10] and 4.9 µM (active) in experiment [5].
Take `COc1cc(N)c(Cl)cc1C(=O)NC1CCN(Cc2ccccc2)CC1`: the Potency entry in [2], in experiment [3], in experiment [4], in experiment [9], in experiment [7] and in experiment [10] was “inactive” each time. Moreover, in experiment [8], the outcome was inactive. Further, in experiment [6], the max activation was -4.93%. Further, the Potency in [5] is 0.0309 µM (active).
